Inconclusive results are not listed. Entries that show only a call come without a potency. Activity calls are given as the source filed them. Calls follow the shape of the dose curve; as a rule, active = well fitted curve in the direction sought with a large enough effect; inconclusive = small, poorly fitted or top-dose-only effect, or another doubt; inactive = no such curve, though single readings can be large; an effect the other way counts as inactive or inconclusive.
How the values were obtained:
[1] = biological target: Aldehyde dehydrogenase, mitochondrial (Homo sapiens) (UniProt P05091); test: qHTS for Inhibitors of the Aldehyde Dehydrogenase Family (ALDH2) Primary screen (AID 2061308); also: nearly all actives have a fitted effect of over 55% in size
[2] = biological target: Retinaldehyde dehydrogenase 3 (Homo sapiens) (UniProt P47895); test: qHTS for Inhibitors of the Aldehyde Dehydrogenase Family (ALDH1A3) Primary screen (AID 2061315)

Cc1cc2c(s1)c1cnn(Cc3ccc(F)cc3F)c(=O)c1n2C
Potency [1]: inactive | Potency [2]: inactive

O=[S+]([O-])(c1ccc2c(c1)OCCO2)N1CCN([S+](=O)([O-])c2cc(Cl)ccc2F)CC1
Potency [1]: inactive | Potency [2]: inactive

CCCn1c(C)nc2c(NCC3CCCN3CC)nc(C)nc21 (stereo not given)
Potency [1]: inactive | Potency [2]: inactive

Cc1ccc(-c2cc(C(=O)Nc3ccc(S(=O)(=O)N(C)C)cc3)c3ccccc3n2)cc1C
Potency [1]: inactive | Potency [2]: inactive

COc1ccc(C(=O)N(Cc2ccccc2)Cc2ccccc2)c(O)c1
Potency [1]: inactive | Potency [2]: inactive

CCNC(=O)C1CCC(C(=O)Nc2ccc([S+](=O)([O-])Nc3nccs3)cc2)CC1 (stereo not given)
Potency [1]: inactive | Potency [2]: inactive

O=C(O)c1ccc2c(c1)C(=O)N([C@@H](Cc1ccc(O)cc1)C(=O)O)C2=O
Potency [1]: inactive | Potency [2]: inactive

CCC(=O)NC(C)c1cc(Cl)c2cccnc2c1O (stereo not given)
Potency [1]: inactive | Potency [2]: inactive

CCCn1c(C)nc2c(NCCCN(CCO)CCO)nc(C)nc21
Potency [1]: inactive | Potency [2]: inactive

CNC(=O)c1ccc(-c2cnc3cnc(C(=O)N(C)c4ccc(Cl)cc4)cn23)cc1
Potency [1]: inactive | Potency [2]: inactive

Cc1cc(NS(=O)(=O)c2ccc(NC(=O)Cc3ccc(Cl)c(F)c3)cc2)no1
Potency [1]: inactive | Potency [2]: inactive

Cc1cccc(-c2ccc3ncnc(N(C)Cc4ccco4)c3c2)c1
Potency [1]: inactive | Potency [2]: inactive

N#Cc1ccc(-c2ccc(=O)n(CC(=O)NCCc3ccccc3)n2)cc1
Potency [1]: inactive | Potency [2]: inactive

COC(=O)c1nc(Nc2cc(F)cc(F)c2)nc(NC2CCCC2)n1
Potency [1]: inactive | Potency [2]: inactive

CCOc1ccc(CCNC(=O)c2cc3sccc3n2Cc2ccccc2)cc1OCC
Potency [1]: inactive | Potency [2]: inactive

Cc1ccc(-c2cc(C(=O)Nc3ncco3)c3ccccc3n2)cc1C
Potency [1]: inactive | Potency [2]: inactive

O=S(=O)(Nc1nccs1)c1ccc(NCc2cccc(Cl)c2Cl)cc1
Potency [1]: inactive | Potency [2]: inactive

Cc1ccc(C)c(SC2=CS(=O)(=O)c3ccccc32)c1
Potency [1]: inactive | Potency [2]: inactive

Cc1ccc(OCCn2c(CCNC(=O)N3CCCCC3)nc3ccccc32)cc1
Potency [1]: inactive | Potency [2]: inactive

NC(=O)c1cnc(N[C@@H]2CCCC[C@H]2N)nc1Nc1cccc(-n2nccn2)c1
Potency [1]: inactive | Potency [2]: inactive

O=C(Nc1sc2c(c1-c1nc3ccccc3s1)CCNC2)C(F)F
Potency [1]: inactive | Potency [2]: inactive

Cc1cc(C)nc(NC(=S)N2CCN(c3cncnc3)CC2)c1
Potency [1]: inactive | Potency [2]: inactive

COC(=O)c1ccccc1NC(=O)c1ccccc1OC(F)F
Potency [1]: inactive | Potency [2]: inactive

COc1ccc(NC(=O)c2[nH]c(C)c(C(C)=O)c2C)cc1S(=O)(=O)Nc1cccc(C#N)c1
Potency [1]: inactive | Potency [2]: inactive

COc1ccc(OC)c(-c2nnc3n2N=C(c2c(OC)cccc2OC)CS3)c1
Potency [1]: inactive | Potency [2]: inactive

Cc1nc2ccccn2c1C(O)(c1ccccc1)c1ccccc1
Potency [1]: inactive | Potency [2]: inactive

O=S(=O)(NCC1CN(S(=O)(=O)c2c(F)cccc2F)C1)c1ccc2c(c1)OCCO2
Potency [1]: inactive | Potency [2]: inactive

CC(C)c1ccccc1-c1nc2c(c(NCc3ccc(-c4cccnc4)cc3)n1)CNC2
Potency [1]: inactive | Potency [2]: inactive

NS(=O)(=O)c1ccc(Cc2c(-c3cccc(-c4ccccc4)c3)nn(-c3nc(C(=O)O)cs3)c2C2CC2)cc1
Potency [1]: inactive | Potency [2]: inactive

O=C(CCCc1ccccc1)NC(c1ccco1)c1cc(Cl)c2cccnc2c1O (stereo not given)
Potency [1]: inactive | Potency [2]: inactive

CC(=O)c1ccc(NC(=O)c2cnn3c(C)cc(C)nc23)cc1
Potency [1]: inactive | Potency [2]: inactive

Cc1cc(C)nc(NC(=S)N2CCN(c3ccc(Cl)c(Cl)c3Cl)CC2)c1
Potency [1]: inactive | Potency [2]: inactive

O=c1c2ccc(C(F)(F)F)cc2nc2sc(Nc3ccc4c(c3)CCC4)nn12
Potency [1]: inactive | Potency [2]: inactive

COc1ccc2nc(-c3ccc(Cl)cc3)sc2c1
Potency [1]: inactive | Potency [2]: inactive

CC(=O)Nc1ccc(C(=O)Nc2ccc(-c3nc4ccccc4[nH]3)cc2)cc1
Potency [1]: inactive | Potency [2]: inactive

O=S(=O)(c1ccc2c(c1)OCCO2)N1CCN(S(=O)(=O)c2ccc(Br)cc2F)CC1
Potency [1]: inactive | Potency [2]: inactive

Cc1cccc(C)c1OCc1cccc(C2Nc3ccccc3C(=O)N2Cc2ccco2)c1 (stereo not given)
Potency [1]: inactive | Potency [2]: inactive

Cc1cc(NS(=O)(=O)c2cc3c(cc2F)NC(=O)CC3)ccc1F
Potency [1]: inactive | Potency [2]: inactive

O=C1C(F)N([S+](=O)([O-])c2ccc3c(c2)OCCO3)CCN1[S+](=O)([O-])c1c(F)cccc1F (stereo not given)
Potency [1]: inactive | Potency [2]: inactive

Cc1ccc(S(=O)(=O)Nc2ccccc2C(=O)Nc2ccc(-c3ccccc3)nn2)cc1
Potency [1]: inactive | Potency [2]: inactive
